According to PubChem BioAssay AID1851 (National Center for Advancing Translational Sciences (NCATS), 2009):
Several values for one entry are separate records, joined by “and”; a condition that tells them apart may be missing. Equal values may be shown once. Out of some 16,000 compounds screened, about 4,000 (25%) were called active. Inconclusive results (about 26%) are left out. Calls come from the whole dose curve; as a rule, active = well fitted curve in the direction sought with a large enough effect; inconclusive = small, poorly fitted or top-dose-only effect, or effect the other way; inactive = no such curve, though single readings can be large or run the other way. These entries were drawn from the full list. Some structures have more than one record in an assay (separate samples or runs), and their calls can disagree.

target: Cytochrome P450 2C9 (Homo sapiens) (UniProt P11712); assay: Cytochrome panel assay with activity outcomes; conditions: recombinant CYP, pro-luciferin dealkylation, luminescence, p450-cyp2c9; series mostly up to 57.1 µM
% is set by controls: 0 for no effect and ±100 for the full control effect.

Sequence of Cytochrome P450 2C9 (Homo sapiens) (P11712 whole entry, looked up): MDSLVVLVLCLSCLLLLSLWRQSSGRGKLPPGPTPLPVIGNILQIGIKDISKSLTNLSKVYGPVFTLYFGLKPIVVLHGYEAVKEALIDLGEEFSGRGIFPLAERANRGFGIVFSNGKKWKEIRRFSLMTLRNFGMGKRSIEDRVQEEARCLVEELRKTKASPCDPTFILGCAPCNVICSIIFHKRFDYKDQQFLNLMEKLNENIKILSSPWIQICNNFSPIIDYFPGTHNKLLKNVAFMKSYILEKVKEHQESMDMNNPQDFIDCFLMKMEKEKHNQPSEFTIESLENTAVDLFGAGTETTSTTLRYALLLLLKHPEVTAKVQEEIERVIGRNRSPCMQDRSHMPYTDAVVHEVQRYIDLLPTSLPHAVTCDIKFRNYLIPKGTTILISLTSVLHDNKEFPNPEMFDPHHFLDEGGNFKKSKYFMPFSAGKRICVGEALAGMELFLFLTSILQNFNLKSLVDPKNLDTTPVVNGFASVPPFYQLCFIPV

activity, negative = inhibition, inactive:
Cc1noc(NS(=O)(=O)c2ccc(N)cc2)c1C 2.14% [at 25.6 µM]
OCCN(CCO)c1ncnc2nc[nH]c12 5.61% [at 11.4 µM]
CN(Cc1ccco1)c1ncnc2ccc(-c3cccnc3)cc12 -16.8% [at 2.29 µM]
Cn1c(=O)c2c(nc(Cc3ccccc3)n2CC(=O)O)n(C)c1=O -4.06% [at 11.4 µM]
CCc1ncc(CO)n1Cc1cccc2ccccc12 -1.15% [at 11.4 µM]
CN[C@@H]1NC(=O)c2ccccc2N1Cc1ccc(F)cc1 4.34% [at 11.4 µM]
Clc1ccc(-c2noc(CN3CCCCC3)n2)cc1 -0.0394% [at 11.4 µM]
CC(C)=NOC[C@@H](O)COCc1ccco1 0.0785% [at 11.4 µM]
CC(C)[C@]1(Cl)CC[C@@H]2[C@]3(C)CCC[C@@](C)(C(=O)O)[C@H]3C[C@H](Cl)[C@@]2(Cl)[C@H]1Cl -25.3% [at 11.4 µM]
O=C1[C@H]2[C@H]3[C@H](O)[C@H](O)C/C(=N/OC[C@@H](O)COCc4ccco4)[C@@H]3CC[C@@H]2C(=O)N1C[C@@H]1CCCO1 39.3% [at 11.4 µM]
CN(C)CN1C(=O)S/C(=C2/C(=O)N(CN(C)C)c3ccccc32)C1=O -9.33% [at 11.4 µM]
CC(C)NC[C@H]1CCc2cc(CO)c([N+](=O)[O-])cc2N1 -7.52% [at 25.6 µM]
CC[N+](C)(CC)CCOC(=O)C1c2ccccc2Oc2ccccc21 9.19% [at 25.6 µM]
O=C(NCc1cccnc1)[C@@H]1[C@@H](C(=O)O)[C@H]2CC[C@@H]1O2 -5.99% [at 11.4 µM]
COc1cc(Cl)c(CC(=O)c2c[nH]c3ccccc23)cc1OC -14.5% [at 11.4 µM]
FC(F)(F)c1ccccc1-c1nc(NC2CC2)c2ccccc2n1 12.1% [at 2.29 µM]
Clc1ccc(Cl)c(SCCCN2CCNCC2)c1 -3.39% [at 11.4 µM]
Cc1ccc2nc(-c3ccc(NC(=O)c4ccc(N)cc4)c(S(=O)(=O)O)c3)sc2c1 -3.37% [at 11.4 µM]
NS(=O)(=O)c1ccc(N=Nc2cc3ccccc3c(C(=O)O)c2O)cc1 -1.93% [at 11.4 µM]
C/C(=N/O)[C@@H]1C[C@H](CC(=O)O)C1(C)C -6.68% [at 11.4 µM]
COc1ccccc1CNc1ncnc2ccc(-c3cccc(C#N)c3)cc12 -23.5% [at 2.29 µM]
NS(=O)(=O)c1ccc(NCc2nc3ccccc3[nH]2)cc1 7.25% [at 11.4 µM]
COCCNc1ccnc(-c2c(C)noc2C)n1 17.7% [at 2.29 µM]

AC50, active:
CCc1ccc(C(C(=O)NCc2ccc(OC)cc2)N(CCOC)C(=O)Cc2cccs2)cc1 (configuration not stated) 10 µM
COc1ccc(CNc2ncnc3ccc(-c4cccc(NS(C)(=O)=O)c4)cc23)c(OC)c1 0.501 µM
Cc1ccc(S(=O)(=O)N(CCCN2CCCC2=O)Cc2cc3c(C)ccc(C)c3[nH]c2=O)cc1 3.16 µM
COC(=O)[C@H](C)[C@@H]1C[C@@]1(C)[C@@H](NC(=O)OCc1ccccc1)c1ccccc1 5.01 µM
COc1cccc(NS(=O)(=O)c2ccc3[nH]cc(C(=O)NCCN4CCOCC4)c(=O)c3c2)c1 7.94 µM
COC(=O)c1cc2c(ccn2-c2ccc(F)cc2)n1CC(C)C 10 µM
O=C(O)Cc1sc(-c2ccc(Cl)cc2)nc1-c1ccccc1 2 µM
COc1ccc(CC(=O)Nc2cccc(-c3nnc(-c4ccco4)o3)c2)cc1 0.316 µM
C=CC(C)(C)c1[nH]c2ccccc2c1C1=C(O)C(=O)C(c2c[nH]c3c(CC=C(C)C)cccc23)=C(O)C1=O 7.94 µM
COC(=O)c1ccccc1NC(=O)c1cc2nc(C3CC3)cc(C(F)(F)F)n2n1 3.55 µM
COc1ccc(C2C(=O)N(C3CCCCCC3)CC(=O)N2Cc2ccccc2)cc1OC (configuration not stated) 12.6 µM
Cc1cc(C)c(NC(=O)CSc2nnc(Cc3cccn3C)n2-c2ccc(F)cc2)c(C)c1 10 µM
CC(C)(Oc1ccc(Cl)cc1)C(=O)Nc1ccncc1 0.501 µM
CCOC(=O)C1CCN(Cc2cnc(Oc3ccc(OC)cc3)s2)CC1 10 µM
O=C(Nc1cccc(-c2cn3cccnc3n2)c1)c1ccco1 12.6 µM
CCN(CC)S(=O)(=O)c1ccc(C(=O)NC2=C(C(=O)OC)SCC2)cc1 2 µM
CCOc1cc(-c2noc(N)c2C#N)cc(OCC)c1OCC 7.94 µM
COc1ccc(S(=O)(=O)N/N=C(/C)c2cccc(NC(=O)c3ccccc3Cl)c2)cc1 0.2 µM
Oc1cccc2ccc(SSc3ccc4cccc(O)c4n3)nc12 1.58 µM
CCC(CC)C(=O)Nc1ccc(C)c(O)c1 3.16 µM
O=C1/C(=C\c2ccc(Br)o2)SC(=Nc2ccccc2)N1c1ccccc1 0.398 µM
O=C(CSc1nc2ccccc2o1)Nc1ccccc1N1CCCCCC1 12.6 µM
CC(C)OC(=O)c1cc2c(ccn2C)n1CC(=O)N1CCC(Cc2ccccc2)CC1 14.1 µM
CC(=O)c1ccc(NC(=O)C(Cc2ccccc2)NC(=O)c2ccco2)cc1 (configuration not stated) 14.1 µM
CC(C)c1ccc(NC(=O)N(CCc2nc3ccccc3[nH]2)C2CCCC2)cc1 7.94 µM
COc1ccc2c(c1OC)C(=O)OC2[C@H]1c2c(cc3c(c2OC)OCO3)CCN1C (some centres not stated) 5.01 µM and 2.51 µM
Cc1cc2c(nc1C)CCCN2C[C@H](O)CN1CCCc2nc(-c3ccc(Br)cc3)ccc21 2.51 µM
COc1cccc(N2C(=O)C(CC(=O)Nc3ccccc3)N(C3CCCCC3)C2=O)c1 (configuration not stated) 8.91 µM
O=C(Cc1ccc(Br)cc1)Nc1ccccc1Sc1ccccc1 2.82 µM
Cc1ccc(N=CC2=C(O)CC(c3ccco3)CC2=O)cc1 (configuration not stated) 8.91 µM
O=C(COc1cccc2ccccc12)N1c2ccccc2CCc2ccccc21 2.82 µM
COC(=O)[C@@]1(Cc2ccc(F)cc2)[C@@H]2[C@@H](CC(=O)[C@H]2CC(=O)C(=O)N(C)C)CN1C(=O)c1ccccc1 20 µM
COC(=O)Cn1c(CN(Cc2ccccc2)Cc2ccccc2)nc2c1c(=O)[nH]c(=O)n2C 14.1 µM
CC(C)(C)c1ccc(C2CC2C(=O)N/N=C\c2cc3ccccc3nc2Cl)cc1 (configuration not stated) 3.55 µM
Cc1nnc(-c2cccc(Br)c2)c2cn(-c3ccccc3Cl)nc12 2.82 µM
COc1ccc(CNC(=O)Cc2csc(Nc3nc(=S)[nH]c4ccccc34)n2)cc1 0.224 µM
Cc1ccc(-c2n[nH]c(=S)n2/N=C/c2cccn2C)cc1 12.6 µM

AC50, inactive:
COc1ccccc1CN1CCC2(CC1)CCN(S(=O)(=O)c1ccccc1)CC2
CCCCCC(=O)N1CC2(CC(c3cccc(NC(=O)c4ccccc4)c3)=NO2)C[C@@H]1C(N)=O (some centres not stated)
CSCCC(NC=C1C(=O)OC(C)(C)OC1=O)C(=O)O (configuration not stated)
CC1(C)OC(=O)C(=CNc2cccc(O)c2)C(=O)O1
COCCn1c(=O)c(-c2cccc(C#N)c2)nc2cnc(N(C)C)nc21
COCCn1c(=O)c(-c2ccc(Cl)cc2)nc2cnc(N(C)C)nc21
CN(CC(=O)O/N=C(\N)c1ccccn1)S(=O)(=O)c1ccccc1
COc1ccc(C(C(=O)NC2CCCCC2)N(C(=O)c2sc(C)nc2C)c2ccc(C(C)=O)cc2)cc1 (configuration not stated)
C=CCn1c(SCc2ccccc2)nc2scc(-c3ccc(C)o3)c2c1=O
CCCCN(CC)C(=O)Cc1ccccc1OC
CN1CCCC1CCNC1C2CC3CC(C2)CC1C3 (configuration not stated)
Nc1nc(NCc2ccccc2)nc(Nc2cccc(F)c2)c1[N+](=O)[O-]
Cc1ccc(-c2nc3ccccc3o2)cc1NC(=O)Cc1cccs1
O=C(O)CC[C@@H](C(=O)O)N1C(=O)c2ccccc2C1=O
N[C@@H](CS(=O)O)C(=O)O
Cc1cc(=O)n2c3ccccc3n(CC(O)CN3CCCCC3)c2c1C#N (configuration not stated)
CN(C(=S)NC(=O)c1ccccc1Br)C1CCCCC1
Cn1c(=O)c2c(ncn2C[C@@H](O)CO)n(C)c1=O
C[n+]1cccc(CNC(=O)/C=N/O)c1
O=C1CN(c2nc(-c3ccccc3)c3cc(Br)ccc3n2)c2ccccc2N1
COc1ncc2nc(C)c(=O)n(C3CC3)c2n1
NC1(C(=O)O)C[C@@H](C(=O)O)[C@H](C(=O)O)C1
O[C@@](CCN1CCCCC1)(c1ccccc1)C1CCCCC1
C[C@H](C(=O)O)c1cccc(Oc2ccccc2)c1
Cc1n[nH]c(=O)[nH]c1=O
Cc1cc(C)nc(Nc2ncc(O)n2-c2ccccc2)n1
Cc1ccc(NC(=S)NC2CCCC2)cc1
CN1CCN(CCCNC(=O)c2ccc(CSCc3cccc(Cl)c3)o2)CC1
CCOCc1cnc(C)nc1NCC(=O)c1c(C)[nH]c2ccccc12
COc1ccc(Oc2c(C=O)c3ccccc3n2C)cc1
CNC(=O)C(=O)NCCc1ccc(Cl)cc1

AC50, inactive and 7.94 µM (active):
Clc1cccc(Cl)c1NC1=NCCN1
